# Measured values reported in PubChem BioAssay (NCATS).
# Results filed as inconclusive are left out. Unmarked numbers belong to inactive results. Activity calls are given as the source filed them. Calls come from the whole dose curve; as a rule, active = well fitted curve in the direction sought with a large enough effect; inconclusive = small, poorly fitted or top-dose-only effect, or another doubt; inactive = no such curve, though single readings can be large; an effect the other way counts as inactive or inconclusive.
# Test: S16 Schwann cell viability assay (CellTiter-Glo assay) (AID 624031); note: nearly all actives have a fitted effect of over 70% in size;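 for activity change, negative = cytotoxicity: cellular ATP luminescence as a viability measure; plate controls were DMSO-treated cells for no effect and cell-free wells for full effect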
# Conditions: S16 rat Schwann cells viability, 24 h; series mostly up to 57.5 µM; activity change, negative = cytotoxicity: at the top concentration
# In short: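 Untransfected S16 rat Schwann cells; compound 24 h, 37 °C/5% CO2; CellTiter-Glo ATP luminescence. % activity vs no-cell wells and DMSO controls (0%); concentration-effect curves classed by r2, response magnitude, activity.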
# Potency is the fitted concentration of half-maximal effect.
Compound,"activity change, negative = cytotoxicity",Potency
CCCCCCCCCCCCCCCCCC(=O)OCC(O)CO (centres undefined),-3.89%,
COc1cc(-c2ccc(=O)[nH]n2)ccc1OC(F)F,-6.82%,
Cc1c(C(N)=O)cc([N+](=O)[O-])cc1[N+](=O)[O-],-4.36%,
CCN(CC)CCNC(=O)COc1ccc(Cl)cc1,-21.8%,
CCCCCC=CCC=CCCCCCCCC(=O)OCC,-2.71%,
COc1c2occc2c(OC)c2c(=O)cc(C)oc12,5.45% [at 25.7 µM],
Cc1c(F)c(N2CCNC(C)C2)cc2c1c(=O)c(C(=O)O)cn2C1CC1 (centres undefined),-12.8%,
c1ccc(CNCCNCc2ccccc2)cc1,9.36%,
CCCCOc1ccc(C(=O)CCN2CCCCC2)cc1,2.62% [at 25.7 µM],
COc1ccc(CN2CCN(C(c3ccc(F)cc3)c3ccc(F)cc3)CC2)c(OC)c1OC,,28.7 µM (active)
CN1C(CCl)Nc2cc(Cl)c(S(N)(=O)=O)cc2S1(=O)=O (centres undefined),9.52%,
CCC(C(=O)OCCN(CC)CC)c1ccccc1 (centres undefined),-2.07%,
O=C(O)CNC(=O)c1ccccc1,10.4%,
CCOC(=O)OC(C)OC1=C(C(=O)Nc2ccccn2)N(C)S(=O)(=O)c2ccccc21 (centres undefined),7.3%,
NC(CS)C(=O)O (centres undefined),5.4%,
CCOC(=O)/C=C(C)/C=C/C=C(C)/C=C/c1c(C)cc(OC)c(C)c1C,1.87%,
CCOC(=O)c1cccc(N)c1,11.8%,
Cc1c(N(C)CS(=O)(=O)O)c(=O)n(-c2ccccc2)n1C,0.0894% [at 25.7 µM],
NCCc1ccn[nH]1,0.662% [at 25.7 µM],
O=C1c2ccccc2C(=O)C1c1ccccc1,2.81% [at 25.7 µM],
NC(CO)(CO)CO,24.3%,
O=C(COc1ccc(Cl)cc1)N1CCN(Cc2ccc3c(c2)OCO3)CC1,3.99%,
CN(C)CCCOc1nn(Cc2ccccc2)c2ccccc12,6.73% [at 25.7 µM],
CCCCN1CCCC1C(=O)Nc1c(C)cc(C)cc1C (centres undefined),-31.2%,
CCCCc1nc(Cl)c(CO)n1Cc1ccc(-c2ccccc2-c2nn[nH]n2)cc1,1.28%,
C[C@H](O)C(=O)Nc1c(I)c(C(=O)NC(CO)CO)c(I)c(C(=O)NC(CO)CO)c1I,-26% [at 25.7 µM],
CCN(CC)C(=O)N1CCN(C)CC1,0.825% [at 25.7 µM],
CCCCC(CC)CN=C(N)NC(N)=NCCCCCCN=C(N)NC(N)=NCC(CC)CCCC (centres undefined),,20.3 µM (active)
Cc1c(C)n(CCN(C)C)c2ccc(C(=O)OCCN(C)C)cc12,-15.7%,
O=C1[C@H]2CCCC[C@H]2C(=O)N1CCCCN1CCN(c2nsc3ccccc23)CC1,,32.2 µM (active)

# Test: S16 Schwann cell PMP22 intronic element firefly luciferase assay (AID 624032); note: nearly all actives have a fitted effect of over 30% in size;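 for activity change, negative = inhibition: plate controls were DMSO for no effect and PTC124 positive control mean for full effect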
# Conditions: S16 rat Schwann cells, PMP22 element FLuc, 24 h; series mostly up to 57.5 µM; activity change, negative = inhibition: at the top concentration
# In short: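 Rat S16 Schwann cells stably carrying a PMP22 intronic element-driven Fluc reporter were seeded overnight, then exposed to compounds for 24 h at 37 °C. Luminescence was normalized to PTC124 (positive control) and DMSO (0% activity).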
Compound,"activity change, negative = inhibition",Potency
CCCCCCCCCCCCCCCCCC(=O)OCC(O)CO (centres undefined),-7.16%,
CCN(CC)CCNC(=O)COc1ccc(Cl)cc1,-10.3%,
CCCCCC=CCC=CCCCCCCCC(=O)OCC,3.38%,
CN1C(CCl)Nc2cc(Cl)c(S(N)(=O)=O)cc2S1(=O)=O (centres undefined),,161 nM (active)
O=C(O)CNC(=O)c1ccccc1,-3.2%,
NCCc1ccn[nH]1,-7.77% [at 25.7 µM],
O=C1c2ccccc2C(=O)C1c1ccccc1,18.7% [at 25.7 µM],
NC(CO)(CO)CO,-1.95%,
CCCCN1CCCC1C(=O)Nc1c(C)cc(C)cc1C (centres undefined),-10.2%,
